Our source for the outcome and AC50 values is PubChem BioAssay (EPA / NIEHS).

Active and inactive are the calls of the source. How the source made its calls: active means hit-call score of the fitted dose curve at least 0.9, where 1 is the maximum; inactive means score below 0.9.

Experiment [1] can be described thus: ATG_E_Box_CIS: Attagene CIS-FACTORIAL HepG2 Assay for human Enhancer Box (E-box) (AID 2282936). As to conditions: HepG2 E-box cis-reporter transcription, actives raise or lower the signal. The gist of the method:
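Cells: HepG2 (human liver), transient MRTU transfection. Exposure 24 h. RNA → oligo(dT) RT → PCR → 6-FAM label → HpaI → CE. Activity fitted both directions relative to DMSO.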

Experiment [2] is described as follows: ATG_M_61_CIS: Attagene CIS-FACTORIAL HepG2 Assay for M61 Transcription Factor (Internal Marker) (AID 2282937). The following applies: HepG2 Attagene CIS-FACTORIAL M61 internal marker reporter; actives raise or lower the signal. The gist of the method:
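Human liver HepG2, transient MRTU transfection (cis promoter elements), 24 h compound. Total RNA → oligo(dT) RT → PCR → FAM label → HpaI → CE. Internal background marker; bidirectional fitting, DMSO = baseline.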

The nature of experiment [3]: ATG_EGR_CIS: Attagene CIS-FACTORIAL HepG2 Assay for human Early Growth Response 1 (EGR1) (AID 2282938). The following applies: HepG2 Attagene CIS-FACTORIAL EGR reporter mRNA; actives raise or lower the signal. The gist of the method: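 Transient transfection of human HepG2 with multiple cis-regulated reporter units, chemical exposure 24 h, total RNA isolated. Reverse transcription, PCR, fluorescent labelling and capillary electrophoresis quantify reporter transcripts; activity fitted bidirectionally against DMSO.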

A short description of experiment [4]: ATG_M_19_CIS: Attagene CIS-FACTORIAL HepG2 Assay for M19 Transcription Factor (Internal Marker) (AID 2282939). The following applies: HepG2 Attagene CIS-FACTORIAL M19 internal marker reporter; actives raise or lower the signal. In short, it runs like this:
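Following a 24 h exposure, RNA from transfected HepG2 cells was reverse-transcribed, PCR-amplified with reporter-specific primers, end-labelled with 6-FAM and HpaI-digested before capillary separation. Values represent gain or loss versus DMSO.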

Experiment [5] is described as follows: ATG_Ets_CIS: Attagene CIS-FACTORIAL HepG2 Assay for human Erythroblast Transformation Specific (ETS) (AID 2282941). The following applies: HepG2 ETS cis-reporter transcription, actives raise or lower the signal. The gist of the method: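 HepG2 cells transfected with multiple cis-regulated reporter units measuring endogenous ETS-driven transcription, 24 h after dosing. Reporter mRNA quantified by RT-PCR with capillary electrophoresis; bidirectional fit relative to DMSO.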

The target of experiment [6] is Hepatocyte nuclear factor 3-beta (Homo sapiens) (UniProt Q9Y261). As to the kind of experiment: ATG_FoxA2_CIS: Attagene CIS-FACTORIAL HepG2 Assay for human Forkhead box A2 (FOXA2) (AID 2282942). As to conditions: HepG2 cis-reporter transcription factor activity, 24 h; actives raise or lower the signal. The gist of the method: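 Transient MRTU transfection of HepG2 liver cells; 24 h treatment; total RNA → oligo(dT) RT → PCR → FAM primer extension → HpaI cut → CE. Bidirectional fit vs DMSO.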
Hepatocyte nuclear factor 3-beta (Homo sapiens), sequence (Q9Y261 whole entry, looked up): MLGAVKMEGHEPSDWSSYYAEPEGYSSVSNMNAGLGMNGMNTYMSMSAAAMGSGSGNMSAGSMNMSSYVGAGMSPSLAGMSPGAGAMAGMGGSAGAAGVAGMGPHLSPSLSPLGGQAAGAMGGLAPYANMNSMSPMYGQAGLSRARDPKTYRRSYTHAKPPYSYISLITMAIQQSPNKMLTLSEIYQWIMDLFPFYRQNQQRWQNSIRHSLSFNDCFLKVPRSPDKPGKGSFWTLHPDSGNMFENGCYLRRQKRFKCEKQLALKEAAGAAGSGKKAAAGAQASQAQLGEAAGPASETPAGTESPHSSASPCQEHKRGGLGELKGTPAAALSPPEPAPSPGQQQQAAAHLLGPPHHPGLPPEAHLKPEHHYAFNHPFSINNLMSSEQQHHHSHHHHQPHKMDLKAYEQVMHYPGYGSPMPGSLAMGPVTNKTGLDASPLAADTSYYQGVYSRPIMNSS

Experiment [7] in a line: ATG_FoxO_CIS: Attagene CIS-FACTORIAL HepG2 Assay for human Forkhead box O (FoxO) (AID 2282943). The following applies: HepG2 Attagene cis-reporter, FoxO element, mRNA; actives raise or lower the signal. The gist of the method: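 HepG2, transient MRTU transfection (cis element, endogenous TFs). Dose 24 h. TriZol RNA → oligo(dT) RT → PCR → 6-FAM primer extension → HpaI cut → CE. Gain/loss vs DMSO.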

The nature of experiment [8]: ATG_GATA_CIS: Attagene CIS-FACTORIAL HepG2 Assay for human GATA Binding Protein (AID 2282944). As to conditions: HepG2 GATA cis-element reporter, Attagene multiplex mRNA; actives raise or lower the signal. In short, it runs like this:
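DMSO serves as negative control and baseline for bidirectional fitting of reporter mRNA changes. HepG2 cells bearing transiently transfected cis-promoter reporters were exposed 24 h; transcripts detected via RT-PCR and capillary electrophoresis.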

The nature of experiment [9]: ATG_GLI_CIS: Attagene CIS-FACTORIAL HepG2 Assay for human Zinc Finger Protein GLI1 (AID 2282945). As to conditions: HepG2, Attagene cis-factorial reporter mRNA, GLI element; actives raise or lower the signal. In short, it runs like this: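 Bidirectional curve fits relative to DMSO, using reporter mRNA levels from RT-PCR plus capillary electrophoresis. Cells were HepG2 transiently carrying cis-regulated reporter constructs, harvested 24 h after dosing.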

Experiment [10] deals with Bile acid receptor (Homo sapiens) (UniProt Q96RI1). As to the kind of experiment: ATG_IR1_CIS: Attagene CIS-FACTORIAL HepG2 Assay for human Nuclear Receptor Subfamily 1 Group H Member 4 (NR1H4), IR1 submotif (AID 2282946). The following applies: IR1 reporter transcription, actives raise or lower the signal. In short, it runs like this:
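Cells (human HepG2) carry transiently transfected cis-promoter reporter transcription units. Compounds are incubated 24 h, total RNA is reverse-transcribed and amplified, and labelled fragments are resolved by capillary electrophoresis. Curves use DMSO as baseline.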

The nature of experiment [11]: ATG_GRE_CIS: Attagene CIS-FACTORIAL HepG2 Assay for human Glucocorticoid Response Elements (GRE) (AID 2282947). The following applies: HepG2 GRE cis-reporter, Attagene multiplex mRNA; actives raise or lower the signal. The gist of the method: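 Transient MRTU transfection of human HepG2 liver cells; cis-regulated reporters report endogenous factors. 24 h dosing → RNA isolation → RT-PCR → 6-FAM primer extension → HpaI cut → CE fragment analysis. Bidirectional fit, DMSO negative control.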

Experiment [12] in a line: ATG_ISRE_CIS: Attagene CIS-FACTORIAL HepG2 Assay for human Interferon Regulatory Factor 1 (IRF1) binding to an Interferon-Stimulated Response Element (ISRE) (AID 2282948). The following applies: HepG2 ISRE cis-reporter (Attagene), mRNA transcription readout; actives raise or lower the signal. In short, it runs like this: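 Transiently transfected HepG2 cells carrying cis-element reporter units, dosed 24 hours. Reporter mRNA quantified by RT-PCR, fluorescent primer extension, HpaI digestion and capillary electrophoresis. Bidirectional fitting relative to DMSO.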

Experiment [13] in a line: ATG_M_32_CIS: Attagene CIS-FACTORIAL HepG2 Assay for M32 Transcription Factor (Internal Marker) (AID 2282949).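 Further: background control marker of the multiplexed CIS panel rather than a real target.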 The following applies: HepG2 Attagene cis-factorial M32 reporter, mRNA; actives raise or lower the signal. In short, it runs like this:
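HepG2 cells transiently transfected with multiplexed cis-regulated reporter units, dosed 24 h. Reporter mRNA quantified by RT-PCR, 6-FAM labelling, HpaI digestion and capillary electrophoresis; bidirectional fit vs DMSO.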

Experiment [14] is described as follows: ATG_M_06_CIS: Attagene CIS-FACTORIAL HepG2 Assay for M06 Transcription Factor (Internal Marker) (AID 2282950). The following applies: HepG2 Attagene CIS-FACTORIAL M06 internal marker reporter; actives raise or lower the signal. In short, it runs like this:
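Fluorescence-labelled RT-PCR products from cis-promoter reporter units, cut with HpaI and resolved by capillary electrophoresis, give the signal. Cells are human HepG2, dosed for 24 h. Serves as background control, fitted relative to DMSO.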

The target in experiment [15] is Hypoxia-inducible factor 1-alpha (Homo sapiens) (UniProt Q16665). Put plainly: ATG_HIF1a_CIS: Attagene CIS-FACTORIAL HepG2 Assay for human Hypoxia Inducible Factor 1 (HIF1A) (AID 2282951). As to conditions: HepG2 Attagene cis-factorial HIF1a reporter transcription; actives raise or lower the signal. The gist of the method:
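Transient MRTU transfection of human HepG2 liver cells, 24 h compound treatment, then total RNA isolation, oligo(dT) reverse transcription, PCR amplification, fluorescent labelling and capillary electrophoresis of reporter fragments. Gain or loss relative to DMSO.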

Experiment [16] addresses Hepatocyte nuclear factor 6 (Homo sapiens) (UniProt Q9UBC0). As to the kind of experiment: ATG_HNF6_CIS: Attagene CIS-FACTORIAL HepG2 Assay for human Hepatocyte Nuclear Factor 6 (HNF6) (AID 2282952). As to conditions: HepG2 Attagene cis-factorial HNF6 reporter transcription; actives raise or lower the signal. The gist of the method:
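HepG2 cells transiently transfected with cis-element-driven multiplexed reporter units measuring endogenous transcription factor activity. After 24 h exposure, reporter mRNA quantified by RT-PCR, FAM-labelled fragments and capillary electrophoresis; bidirectional fitting versus DMSO.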

Experiment [17] in a line: ATG_MRE_CIS: Attagene CIS-FACTORIAL HepG2 Assay for human Metal Responsive Element (MRE) (AID 2282954). The following applies: HepG2 MRE cis-reporter transcription, Attagene multiplex; actives raise or lower the signal. In short, it runs like this:
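Transient MRTU transfection of HepG2 (FuGene 6); 24 h dosing; total RNA → oligo(dT) RT, PCR, 6-FAM primer extension, HpaI cut, CE. Bidirectional fit vs DMSO.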

Experiment [18] can be described thus: ATG_PBREM_CIS: Attagene CIS-FACTORIAL HepG2 Assay for human Phenobarbital-responsive Enhancer Module (PBREM) (AID 2282955). As to conditions: HepG2 PBREM cis-reporter, Attagene multiplexed transcription; actives raise or lower the signal. The gist of the method: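 Endogenous transcription factors in human liver HepG2 cells drive a PBREM cis-element reporter, whose transcript level after 24 h treatment is quantified by RT-PCR with capillary electrophoresis; activity fitted in both directions against DMSO.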

In experiment [19] the target is Paired box protein Pax-6 (Homo sapiens) (UniProt P26367). Put plainly: ATG_Pax6_CIS: Attagene CIS-FACTORIAL HepG2 Assay for human Paired Box 6 (PAX6) (AID 2282956). The following applies: HepG2 CIS-FACTORIAL PAX6 reporter transcription, RNA readout; actives raise or lower the signal. In short, it runs like this:
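HepG2 cells transiently transfected with cis-promoter-driven multiplexed reporter units sensing endogenous transcription factor activity; 24 h chemical exposure. Reporter mRNA quantified by RT-PCR, 6-FAM labelling, HpaI digestion and capillary electrophoresis; bidirectional fit versus DMSO baseline.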

Experiment [20] addresses Heat shock factor protein 1 (Homo sapiens) (UniProt Q00613). As to the kind of experiment: ATG_HSE_CIS: Attagene CIS-FACTORIAL HepG2 Assay for human Heat Shock Transcription Factor 1 (HSE) (AID 2282953). The following applies: HepG2 HSE cis-reporter, Attagene RNA transcription; actives raise or lower the signal. In short, it runs like this:
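After a 24 h incubation with test chemical, transfected HepG2 cells were harvested for RNA; reporter transcripts were measured by RT-PCR and capillary electrophoresis. Values reflect gain or loss of signal relative to DMSO.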

Hepatocyte nuclear factor 6 (Homo sapiens), sequence (Q9UBC0 whole entry, looked up, the tested form may be a part): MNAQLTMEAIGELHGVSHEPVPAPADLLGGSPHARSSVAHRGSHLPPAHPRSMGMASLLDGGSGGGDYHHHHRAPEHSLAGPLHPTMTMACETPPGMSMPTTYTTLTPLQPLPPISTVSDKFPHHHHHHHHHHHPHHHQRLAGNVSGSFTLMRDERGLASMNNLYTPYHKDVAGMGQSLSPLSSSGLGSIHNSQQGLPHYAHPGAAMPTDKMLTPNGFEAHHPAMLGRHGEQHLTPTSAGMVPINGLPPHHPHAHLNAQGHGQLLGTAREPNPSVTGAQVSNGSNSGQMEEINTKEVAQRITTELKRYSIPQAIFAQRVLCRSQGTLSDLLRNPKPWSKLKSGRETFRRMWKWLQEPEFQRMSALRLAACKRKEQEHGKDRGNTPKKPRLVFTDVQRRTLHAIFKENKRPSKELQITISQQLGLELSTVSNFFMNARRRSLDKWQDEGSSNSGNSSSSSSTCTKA
Bile acid receptor (Homo sapiens), sequence (Q96RI1 whole entry, looked up, the tested form may be a part): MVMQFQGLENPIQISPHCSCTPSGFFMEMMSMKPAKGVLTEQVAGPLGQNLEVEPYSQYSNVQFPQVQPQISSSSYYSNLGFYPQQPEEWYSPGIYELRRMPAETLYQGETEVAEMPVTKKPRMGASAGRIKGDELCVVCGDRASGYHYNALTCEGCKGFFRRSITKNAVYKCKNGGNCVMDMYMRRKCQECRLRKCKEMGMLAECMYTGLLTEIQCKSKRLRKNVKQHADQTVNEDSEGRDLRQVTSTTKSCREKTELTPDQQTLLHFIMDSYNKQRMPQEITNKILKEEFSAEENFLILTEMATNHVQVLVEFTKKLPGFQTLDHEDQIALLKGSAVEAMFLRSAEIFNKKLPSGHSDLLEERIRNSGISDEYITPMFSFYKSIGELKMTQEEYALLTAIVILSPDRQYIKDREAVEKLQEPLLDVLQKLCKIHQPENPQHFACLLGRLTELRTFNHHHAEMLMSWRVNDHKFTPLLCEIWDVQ
Hypoxia-inducible factor 1-alpha (Homo sapiens), sequence (Q16665 whole entry, looked up, the tested form may be a part): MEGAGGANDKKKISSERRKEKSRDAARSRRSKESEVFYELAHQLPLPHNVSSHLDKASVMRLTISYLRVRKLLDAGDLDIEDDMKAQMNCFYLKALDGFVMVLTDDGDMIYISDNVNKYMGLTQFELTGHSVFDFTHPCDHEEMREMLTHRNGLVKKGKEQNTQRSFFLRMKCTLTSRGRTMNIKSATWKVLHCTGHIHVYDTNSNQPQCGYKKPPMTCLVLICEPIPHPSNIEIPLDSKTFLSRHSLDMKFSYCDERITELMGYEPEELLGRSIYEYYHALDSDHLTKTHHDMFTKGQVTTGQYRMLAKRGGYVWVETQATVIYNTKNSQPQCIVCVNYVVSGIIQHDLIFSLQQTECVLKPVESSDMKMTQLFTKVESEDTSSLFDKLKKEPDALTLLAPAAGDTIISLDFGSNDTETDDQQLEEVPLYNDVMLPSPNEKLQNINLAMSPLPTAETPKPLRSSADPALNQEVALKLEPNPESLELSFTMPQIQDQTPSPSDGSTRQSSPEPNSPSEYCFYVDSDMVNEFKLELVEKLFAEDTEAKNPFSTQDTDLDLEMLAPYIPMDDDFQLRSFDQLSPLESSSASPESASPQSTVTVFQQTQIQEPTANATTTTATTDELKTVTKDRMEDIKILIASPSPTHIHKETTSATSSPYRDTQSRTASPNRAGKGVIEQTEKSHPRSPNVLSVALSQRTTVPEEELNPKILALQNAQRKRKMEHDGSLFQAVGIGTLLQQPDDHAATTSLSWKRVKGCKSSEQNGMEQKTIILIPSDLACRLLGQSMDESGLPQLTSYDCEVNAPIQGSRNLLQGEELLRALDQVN
Heat shock factor protein 1 (Homo sapiens), sequence (Q00613 whole entry, looked up): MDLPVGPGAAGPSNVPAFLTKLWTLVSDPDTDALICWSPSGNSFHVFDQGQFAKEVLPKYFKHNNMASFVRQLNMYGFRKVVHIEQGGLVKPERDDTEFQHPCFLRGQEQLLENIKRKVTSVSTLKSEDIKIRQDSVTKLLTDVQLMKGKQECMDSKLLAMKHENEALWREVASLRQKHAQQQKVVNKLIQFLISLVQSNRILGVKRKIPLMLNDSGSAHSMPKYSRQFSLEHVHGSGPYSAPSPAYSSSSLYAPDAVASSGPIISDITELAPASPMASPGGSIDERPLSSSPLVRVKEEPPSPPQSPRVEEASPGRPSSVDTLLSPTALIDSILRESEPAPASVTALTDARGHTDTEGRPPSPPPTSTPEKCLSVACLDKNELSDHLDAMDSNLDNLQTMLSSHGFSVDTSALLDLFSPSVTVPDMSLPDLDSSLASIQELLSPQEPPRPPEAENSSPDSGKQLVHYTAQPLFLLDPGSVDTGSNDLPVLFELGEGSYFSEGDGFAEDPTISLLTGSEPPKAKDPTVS
Paired box protein Pax-6 (Homo sapiens), sequence (P26367 whole entry, looked up): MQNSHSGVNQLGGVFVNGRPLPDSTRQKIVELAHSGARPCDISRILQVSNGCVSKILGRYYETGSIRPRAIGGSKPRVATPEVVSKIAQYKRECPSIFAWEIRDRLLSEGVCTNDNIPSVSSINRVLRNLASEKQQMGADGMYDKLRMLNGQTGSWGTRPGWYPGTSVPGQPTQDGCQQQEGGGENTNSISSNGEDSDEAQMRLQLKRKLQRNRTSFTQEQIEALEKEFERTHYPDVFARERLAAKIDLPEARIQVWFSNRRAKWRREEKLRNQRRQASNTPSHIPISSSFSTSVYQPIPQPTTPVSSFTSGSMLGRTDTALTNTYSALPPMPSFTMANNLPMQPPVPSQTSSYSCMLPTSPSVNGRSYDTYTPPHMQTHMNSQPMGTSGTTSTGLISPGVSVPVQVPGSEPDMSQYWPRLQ

As to `OB(O)O`, the outcome in experiment [1], in [2], in experiment [3], in experiment [4], in experiment [5] and in [6] was inactive. The call in experiment [7], in experiment [8], in [9], in [10], in experiment [11] and in experiment [12] was inactive. Also, the result in experiment [13], in [14], in experiment [15], in [16], in experiment [17] and in experiment [18] was inactive. The compound was classed as inactive in [19].
With `CC(C)(C)[C@@H](O)[C@@H](Cc1ccc(Cl)cc1)n1cncn1`, the outcome in experiment [1], in experiment [2], in [4], in [6], in experiment [8] and in experiment [9] was inactive. Besides, the result in experiment [12], in [13], in experiment [14], in experiment [15], in experiment [16] and in experiment [17] was inactive. Further, the AC50 (as a rule, the midpoint of the concentration-response curve, whichever way the signal moves) in experiment [3] is 26.1 µM (active); in experiment [5], 68.5 µM (active); in [7] it was 12.6 µM (active); in experiment [10] it was 41.3 µM (active); in [11], 90.9 µM (active).
As for `CCOC(=O)[C@H](C)Oc1ccc(Oc2nc3ccc(Cl)cc3o2)cc1`, the outcome in experiment [1], in experiment [2], in experiment [3], in [4], in [5] and in experiment [6] was inactive. Further, the call in experiment [7], in experiment [8], in experiment [9], in experiment [10], in experiment [11] and in [12] was inactive. Besides, the result in experiment [13], in experiment [14], in experiment [15], in [16], in [20] and in [17] was inactive.
On to `COC(=O)c1ccccc1S(=O)(=O)NC(=O)Nc1nc(OC(F)F)cc(OC(F)F)n1`, for which the outcome in [1], in experiment [2], in [3], in [4], in experiment [5] and in experiment [6] was inactive. In addition, the result in experiment [7], in [8], in experiment [9], in experiment [10], in experiment [11] and in experiment [12] was inactive. Also, the outcome in [13], in experiment [14], in experiment [15], in experiment [16], in experiment [20] and in [17] was inactive.
